From the OligoGym collection
Further: reference of the scale not given here.

What follows are sequences tested against ACAD10 (assay: pooled miR-30 sensor sort-seq; sequence = guide strand). Settings: shRNA.
For TTTCATAATCCTGAACTCCCTC, the sensor-assay potency score (higher = more potent) was -0.41.
In the case of TTTCAGAGCAAAGTCTCCCAAA, the sensor-assay potency score (higher = more potent) is reported as -1.07.
With TTCAGCTTTGGCTTTCTCCTTG the sensor-assay potency score (higher = more potent) was -0.097.
TTCCAGTCCATACACCGTCAGA showed a sensor-assay potency score (higher = more potent) of -1.34.
Work on TAATCCTGAACTCCCTCTCTAT yielded a sensor-assay potency score (higher = more potent) of -1.27.

These sequences were tested against ACAP2 in the same assay as above. Settings: shRNA.
In the case of TTATTCTGTATTGAAAACCAGC, the sensor-assay potency score (higher = more potent) is reported as -0.889.
Sequence TTTGGTTGACATTAGCACCATT has a sensor-assay potency score (higher = more potent) of -0.325.
For TAACTTAGAATCATCACTGGAG, the sensor-assay potency score (higher = more potent) was 0.563.
TTTAGCTGTATACATTAGGGGG showed a sensor-assay potency score (higher = more potent) of -0.7.
For TGATTGAAGAACATTAATCTGA, the sensor-assay potency score (higher = more potent) was 0.0917.
TTTAGGATTTCTGATCTCCTTT showed a sensor-assay potency score (higher = more potent) of -0.154.
Sequence TACTTCTGACTGAACTTTGGGC has a sensor-assay potency score (higher = more potent) of 0.208.
Work on TTTAACAAAGTTCTGAAGCTGT yielded a sensor-assay potency score (higher = more potent) of 0.177.
For TAAATCTAGACTGAACTTCTGT, the sensor-assay potency score (higher = more potent) was 0.683.
TATCCTTCCATAACTATGCCAT gave a sensor-assay potency score (higher = more potent) of -0.0646.
For TAATCTGAAGCACATAATCGAG, the sensor-assay potency score (higher = more potent) was -1.42.
TATATTCTAACTTAGAATCATC gave a sensor-assay potency score (higher = more potent) of -0.946.

These sequences were tested against ACBD3 in the same assay as above. Settings: shRNA.
Sequence TAACTGACATCATATTACTTGG has a sensor-assay potency score (higher = more potent) of -0.575.
In the case of TTGCTGTGCAAGCTGGACTTGA, the sensor-assay potency score (higher = more potent) is reported as -0.769.
TTAACTGACATCATATTACTTG showed a sensor-assay potency score (higher = more potent) of 0.151.
In the case of TATTACTTGGTACAGTTGCATT, the sensor-assay potency score (higher = more potent) is reported as -1.49.
TTTTTCTTTGAAGAAGCGCAGT showed a sensor-assay potency score (higher = more potent) of -0.812.
Work on TTTCTCTTCACAACCGATGTTT yielded a sensor-assay potency score (higher = more potent) of -0.314.
TTCTTTTGGTCCATTCTCCAGG was tested, and the sensor-assay potency score (higher = more potent) was -0.756.
With TAAAGCTGCCATTATCTGCTGC the sensor-assay potency score (higher = more potent) was -0.101.
TTAAATGTCATCTTCTGCCCAA gave a sensor-assay potency score (higher = more potent) of 0.233.
TAGTAGACTGATTTTGACCGCC showed a sensor-assay potency score (higher = more potent) of 0.374.
With TCTTCTTCTATCCGTCTCCTTT the sensor-assay potency score (higher = more potent) was -0.731.
TTGAAGTCTTTGATCTGAGGTC showed a sensor-assay potency score (higher = more potent) of -0.0448.

The sequences below were run against ACCN2 in the same assay as above. Settings: shRNA.
In the case of TTTTCATCTGCCATCTGTGTGT, the sensor-assay potency score (higher = more potent) is reported as 0.238.
With TAGCACTTTCCATAGCGTGTGA the sensor-assay potency score (higher = more potent) was -0.16.
In the case of TTTGACGTCGTCCAGGCTGAGG, the sensor-assay potency score (higher = more potent) is reported as -1.49.
In the case of TATAGCAATATAGAGTCTGTAT, the sensor-assay potency score (higher = more potent) is reported as -0.0507.
Work on TGAACGTGTAGCACTTTCCATA yielded a sensor-assay potency score (higher = more potent) of -0.947.
TGTAGCACTTTCCATAGCGTGT showed a sensor-assay potency score (higher = more potent) of -0.609.
TAGTACTGCACACGCTCCGTGC gave a sensor-assay potency score (higher = more potent) of -0.962.
Sequence TTTGTTGAACTTCTTGGCCAGG has a sensor-assay potency score (higher = more potent) of -0.861.
With TTGGCTAAAGCGGAACTCGTTG the sensor-assay potency score (higher = more potent) was -0.0624.
With TTGAAGTCTTCAGCGCTGCAGA the sensor-assay potency score (higher = more potent) was -0.498.
With TTGAACGTGTAGCACTTTCCAT the sensor-assay potency score (higher = more potent) was -0.501.
